NTMT1 inh: inhibitors of human N-terminal methyltransferase NTMT1. Potency, µM (series often up to 114 µM), usual class: inhibitors. NTMT1 MTase-Glo SAH luminescence, purified enzyme. actives 2.5% (n = 59,000); note: nearly all actives have a fitted effect of over 65% in size
Target sequence (Q9BV86 whole entry, looked up): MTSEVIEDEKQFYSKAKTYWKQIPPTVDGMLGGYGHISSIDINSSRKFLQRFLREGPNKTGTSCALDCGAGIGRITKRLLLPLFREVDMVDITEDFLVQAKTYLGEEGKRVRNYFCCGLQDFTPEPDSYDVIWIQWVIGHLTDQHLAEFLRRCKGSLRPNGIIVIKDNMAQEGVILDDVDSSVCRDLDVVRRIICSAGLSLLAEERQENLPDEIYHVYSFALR
SKOV3 invasion: ovarian cancer metastasis inhibition, 3D TME model; actives 0.1% (n = 46,000); Potency, µM (titrated, usually from 45.8 µM), usual class: inhibitors; AID 1963576; SKOV3ip1-GFP adhesion/invasion on 3D omental model, fluorescence; note: nearly all actives have a fitted effect of over 65% in size
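qHTS, 4-pt dose (0.36-46 umol/L); SKOV3ip1-GFP, 1,200 cells/well, no FBS; primary omental fibroblast/mesothelial co-culture 48 h pre-grown; 2 h RT + 16 h 37 C; PBS wash, 4% PFA; GFP count 488/509 nm.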
p53null 32C kill: p53 null cell cytotoxicity, permissive temperature. H1299-neo p53 null cells, ATP luminescence, 24 h, 32C. Potency, µM (series often up to 46.1 µM), hits mostly cytotoxic. actives 0.62% (n = 55,000); note: nearly all actives have a fitted effect of over 55% in size
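H1299-neo (p53 null) cells, 600/well, treated 24 h at 32C with compound up to 46 uM; ATPlite luminescence viability, normalized to DMSO and 100 uM tamoxifen; AC50 by Hill fit.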
p53null 39C tox: selectivity test: cytotoxicity in p53 null cells, nonpermissive temperature. H1299 p53-null (neo) cells, 39C, ATPlite viability, 24 h. actives 0.97% (n = 55,000). Potency, µM (titrated, usually from 46.1 µM), most hits filed as cytotoxic. AID 904; note: nearly all actives have a fitted effect of over 50% in size
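Concentration-response (up to 46 uM) was run for 24 h at the nonpermissive 39C on H1299-p53A138V or H1299-neo cells. ATP content was measured with ATPlite luminescence. AC50 values were Hill-modeled after normalizing between DMSO and 100 uM tamoxifen killing.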
Sfp qHTS opt: inhibitors of Bacillus subtilis Sfp PPTase, optimization followup | Potency, µM (series often up to 114 µM), usual class: inhibitors | shares compounds with NTMT1 inh | actives 78% (n = 230) | purified Sfp PPTase enzyme activity, qHTS | AID 540350
Bsub HM489 growth: Sfp PPTase inhibitors: growth inhibition of B. subtilis HM489 | shares compounds with NTMT1 inh | B. subtilis HM489 (acpS-) growth, BacTiter-Glo, 5 h | Potency, µM (top dose mostly 114 µM), usual class: inhibitors | actives 50% (n = 220)
Sfp PPTase gel: inhibitors of Bacillus subtilis Sfp PPTase, gel-based followup | purified Sfp PPTase, gel-based product detection | Potency, µM (doses to about 250 µM), usual class: inhibitors | actives 54% (n = 220) | shares compounds with NTMT1 inh
Sfp gel: confirmation of Bacillus subtilis Sfp PPTase inhibitors. AID 602362. purified Sfp PPTase, gel-based product detection. shares compounds with NTMT1 inh. actives 90% (n = 45). Potency, µM (titrated, usually from 250 µM), usual class: inhibitors
Sfp inh SAR2: inhibitors of Bacillus subtilis Sfp PPTase, SAR round 2 | shares compounds with NTMT1 inh | purified Sfp enzyme, PPTase activity, qHTS | Potency, µM (titrated, usually from 57.1 µM), actives largely listed as inhibitors | actives 87% (n = 230) | AID 602370
hGST A1-1 inh: inhibits hGST A1-1 in Sfp inhibitor counter-screen; AID 602391; shares compounds with NTMT1 inh; hGST A1-1 enzyme activity counter-screen, qHTS; 55 tested, under 10 active; Potency, µM (titrated, usually from 114 µM), hits mostly inhibitors
USP2 K63 confirm: USP2a inhibition confirmed on K63 diubiquitin; AID 652172; actives 80% (n = 30); Potency, µM (series often up to 57.5 µM), usual class: inhibitors; shares compounds with NTMT1 inh; USP2 cleavage of DiUb K63-3IQF, fluorescence kinetic
Casp6 counter: inhibits human caspase-6 in USP2a selectivity assay | shares compounds with NTMT1 inh | Caspase 6 enzyme, Caspase-Glo 6 luminescence | activity change, negative = inhibition, % at 46.1 µM | 30 tested, under 10 active | AID 652277
HSD17B4 inh: inhibits human HSD17B4, off-target for HPGD inhibitors | shares compounds with NTMT1 inh | purified HSD17B4, estradiol/NAD+, NADH fluorescence | Potency, µM (top dose mostly 57.1 µM), hits mostly inhibitors | actives 10% (n = 230) | AID 743187
ALDH1A1 counter: counter-screen for HPGD inhibitors: human ALDH1A1 inhibition; shares compounds with NTMT1 inh; recombinant ALDH1A1, NADH fluorescence, propionaldehyde/NAD+; Potency, µM (series often up to 57.1 µM), actives largely listed as inhibitors; actives 93% (n = 230); AID 743195
Target sequence (P00352 whole entry, looked up): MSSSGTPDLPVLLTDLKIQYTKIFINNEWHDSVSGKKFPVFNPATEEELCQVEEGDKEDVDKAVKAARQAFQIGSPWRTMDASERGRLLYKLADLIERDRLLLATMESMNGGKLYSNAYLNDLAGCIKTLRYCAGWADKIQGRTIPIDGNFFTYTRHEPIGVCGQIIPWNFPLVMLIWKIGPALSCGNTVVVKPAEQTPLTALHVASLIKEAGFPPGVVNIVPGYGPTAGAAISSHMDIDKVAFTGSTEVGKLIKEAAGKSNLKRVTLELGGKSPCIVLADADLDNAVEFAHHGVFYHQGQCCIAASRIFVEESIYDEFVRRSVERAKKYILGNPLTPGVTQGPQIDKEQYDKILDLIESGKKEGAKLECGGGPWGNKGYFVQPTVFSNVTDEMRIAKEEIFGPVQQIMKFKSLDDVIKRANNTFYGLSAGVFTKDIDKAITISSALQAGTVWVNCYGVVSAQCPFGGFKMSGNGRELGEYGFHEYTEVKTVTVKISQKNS
NNMT inh: counter-screen for NTMT1 inhibitors: human NNMT inhibition | Potency, µM (titrated, usually from 57.1 µM), most hits filed as inhibitors | actives 10% (n = 120) | NNMT MTase-Glo luminescence, SAH detection | shares compounds with NTMT1 inh
Large screens that a line does not name were inactive (follow-up assays come after a bar, where shown). The full list was thinned out, with hits kept by preference. Calls come from the whole dose curve; as a rule, active = well fitted curve in the direction sought with a large enough effect; inconclusive = small, poorly fitted or top-dose-only effect, or another doubt; inactive = no such curve, though single readings can be large; an effect the other way counts as inactive or inconclusive.

CC(=O)Nc1sc2c(c1-c1ccc(C#N)cc1)CCNC2	none (no result: SKOV3 invasion, p53null 32C kill, p53null 39C tox)
Cc1ccc(S(=O)(=O)Nc2ccc(C(=O)Nc3nc(-c4ccccc4)cs3)cc2Cl)cc1	none (no result: SKOV3 invasion, p53null 32C kill, p53null 39C tox)
Cc1oc2ncnc(N3CCCCC3)c2c1C(=O)NCC1CCN(Cc2ccc(F)cc2)CC1	none
CC(=O)c1c(OCCN2CCCCC2)c(OCCC(C)c2ccc(F)cc2)c2oc(C)nc2c1C (stereo not drawn)	NTMT1 inh inconclusive (no result: SKOV3 invasion, p53null 32C kill, p53null 39C tox) | NNMT inh inconclusive
c1ccc(CNc2nc(-c3cccs3)nc3ccccc23)cc1	none (no result: SKOV3 invasion, p53null 32C kill, p53null 39C tox)
C/C(=N\N=C(N)N)c1cc(NC(=O)CCCCCCCCC(=O)Nc2cc(/C(C)=N/N=C(N)N)cc(/C(C)=N/N=C(N)N)c2)cc(/C(C)=N/N=C(N)N)c1	NTMT1 inh 5.6µM (no result: SKOV3 invasion, p53null 32C kill, p53null 39C tox) | NNMT inh inconclusive
CC(=O)Nc1ccc(S(=O)(=O)Nc2nccs2)cc1	none (no result: SKOV3 invasion, p53null 32C kill, p53null 39C tox) | USP2 K63 confirm inactive | Casp6 counter inactive
O=C(Nc1nc2cc(C(F)(F)F)ccc2s1)c1ccc(-c2cccc([N+](=O)[O-])c2)o1	none (no result: SKOV3 invasion, p53null 32C kill, p53null 39C tox)
CC(=O)c1ccc(N2CCN(C(=S)Nc3cc(C)ccc3C)CC2)cc1	none (no result: NTMT1 inh, SKOV3 invasion)
Cc1ccnc(NC(=S)N2CCN(c3ccc(Br)cc3)CC2)c1	NTMT1 inh inconclusive (no result: SKOV3 invasion, p53null 32C kill, p53null 39C tox) | Sfp qHTS opt 5.9µM | Bsub HM489 growth 24µM | Sfp PPTase gel 7.9µM | Sfp inh SAR2 1.8µM | HSD17B4 inh inactive | ALDH1A1 counter 3.4µM
Cc1ccnc(NC(=S)N2CC3CN(c4cccc(C(F)(F)F)c4)CC3C2)c1 (stereo not drawn)	NTMT1 inh inconclusive (no result: SKOV3 invasion, p53null 32C kill, p53null 39C tox) | Sfp qHTS opt 3.73µM | Bsub HM489 growth 5.91µM | Sfp PPTase gel 4.78µM | Sfp gel 1.7µM | Sfp inh SAR2 0.73µM | hGST A1-1 inh inconclusive | HSD17B4 inh inactive | ALDH1A1 counter 7.64µM
Cc1cc(-c2nnc3n2CCCCC3)c(C)n1-c1cccc2ccccc12	none (no result: SKOV3 invasion, p53null 32C kill, p53null 39C tox)
COc1ccnc(NC(=S)N2CCN(c3cccc(C(F)(F)F)n3)CC2)c1	NTMT1 inh inconclusive (no result: SKOV3 invasion, p53null 32C kill, p53null 39C tox) | Sfp qHTS opt 47µM | Bsub HM489 growth inactive | Sfp PPTase gel inconclusive | Sfp inh SAR2 5.8µM | HSD17B4 inh inactive | ALDH1A1 counter 8.6µM
COc1cccc(NC(=S)N2CCN(c3ccc(C(F)(F)F)cc3[N+](=O)[O-])CC2)n1	NTMT1 inh inconclusive (no result: SKOV3 invasion, p53null 32C kill, p53null 39C tox) | Sfp qHTS opt inconclusive | Bsub HM489 growth inconclusive | Sfp PPTase gel 32µM | Sfp inh SAR2 1.4µM | HSD17B4 inh inactive | ALDH1A1 counter 1.5µM
CN(C)C(N)=NC(=N)N	none (no result: SKOV3 invasion, p53null 32C kill, p53null 39C tox)
O=c1c2ccccc2nc2sc(Nc3ccc4c(c3)CCC4)nn12	none (no result: SKOV3 invasion, p53null 32C kill, p53null 39C tox)
COc1ccc(OC)c(C(=O)CC2(O)C(=O)N(Cc3ccccc3C)c3ccccc32)c1 (stereo not drawn)	NTMT1 inh inconclusive, p53null 39C tox inconclusive
CN(CC(=O)Nc1cccc(N2CCOCC2)c1)Cc1c(O)ccc2ccccc12	none (no result: SKOV3 invasion, p53null 32C kill, p53null 39C tox)
COc1ccc(COc2ccc(-c3nc4ccccc4[nH]3)cc2)cc1OC	none (no result: SKOV3 invasion, p53null 32C kill, p53null 39C tox)
COc1ccnc(NC(=S)N2CCN(c3cccc(Cl)c3Cl)CC2)c1	NTMT1 inh inconclusive (no result: SKOV3 invasion, p53null 32C kill, p53null 39C tox) | Sfp qHTS opt 5.9µM | Bsub HM489 growth 5.9µM | Sfp PPTase gel 7.9µM | Sfp gel inconclusive | Sfp inh SAR2 1µM | hGST A1-1 inh inactive | HSD17B4 inh inactive | ALDH1A1 counter 3.8µM
Cc1ccnc(NC(=S)NC2CCN(c3cccc(C(F)(F)F)c3)CC2)c1	none (no result: NTMT1 inh, SKOV3 invasion, p53null 32C kill, p53null 39C tox) | Sfp qHTS opt inconclusive | Bsub HM489 growth inconclusive | Sfp PPTase gel inconclusive | Sfp inh SAR2 inconclusive | HSD17B4 inh 24.1µM | ALDH1A1 counter 19.2µM
O=C(Nc1ccc(S(=O)(=O)Nc2nccs2)cc1)c1cc(-c2ccccc2)nc2ccccc12	none (no result: SKOV3 invasion, p53null 32C kill, p53null 39C tox) | USP2 K63 confirm 1.7µM | Casp6 counter inactive
CC(=O)OC1[C@H]2[C@@H](C[C@@H](C)[C@@H]3C=CC(=O)[C@@]13C)OC(=O)[C@@H]2C (stereo partly drawn)	none (no result: SKOV3 invasion, p53null 32C kill, p53null 39C tox)
COc1cccc(NC(=S)N2CCN(c3cccc(C(F)(F)F)n3)CC2)n1	NTMT1 inh inconclusive (no result: SKOV3 invasion, p53null 32C kill, p53null 39C tox) | Sfp qHTS opt inconclusive | Bsub HM489 growth inconclusive | Sfp PPTase gel inactive | Sfp inh SAR2 inconclusive | HSD17B4 inh inactive | ALDH1A1 counter 4.8µM

Bioassay records as filed in PubChem.
